High-throughput results: PubChem, National Center for Advancing Translational Sciences (NCATS)
AID923: qHTS Assay for Allosteric/Competitive Inhibitors of Caspase-1: Spectroscopic Profiling in AFC Spectral Region; compound fluorescence, AFC spectral region (405/520 nm); Potency, µM (series often up to 57.5 µM), without a hit: at the top dose fluorescence increase, most hits filed as activators; 75,000 compounds, 1.1% hits; AID 923, 2007; further: potency means the concentration at half of the fitted maximal effect; 0% is about no effect
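Titrations up to 57 uM read every 20 sec for 3 min (405/520 nm) with 50 nM caspase 1 and 5 uM Ac-WEHD-AFC, pH 7.5 HEPES buffer. Fluorescence-vs-time intercept gave baseline, scaled against on-plate AFC standard.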
HSD17B inhib: blocks hydroxysteroid 17-beta dehydrogenase activity. Q99714. recombinant HSD17B10, NADH fluorescence kinetic. Potency, µM (doses to about 57.1 µM), for inactives: at the highest dose activity change, negative = inhibition, most hits filed as inhibitors. 75,000 compounds, 7.6% hits;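 further: the protocol describes HADH2 (HSD17B10) and not the HSD17B4 of the title; potency means the concentration at half of the fitted maximal effect; on the % scale 0 is the no-effect control and ±100 the full control effect; nearly all actives have a fitted effect of over 70% in size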
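20 nM HADH2, pH 9.0 Tris/Tween; cpd preinc 15 min RT; start w/ 1 mM NAD+ + 90 uM b-hydroxybutyryl-CoA; kinetic fluor ex360/em450 q30s x 4 min; delta last-first.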
4MU fluor: compound fluoresces in the 4-MU spectral region; 59,000 compounds, 11% hits; compound autofluorescence, 340/450 nm, 4-MU equivalents; stronger effect = higher value; max dye-equivalent concentration, M; AID 589; in the data active means max dye-equivalent concentration above about 10 nM; inconclusive means mostly about 1.1 nM to 9.6 nM
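Intrinsic fluorescence at 340/450 nm (ex/em) was read after 15 min at room temperature in pH 8.0, 100 mM Tris. Each compound concentration expressed as 4-MU-equivalent concentration from a six-point 4-MU standard series on each plate.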
CRE Fsk mod: alters forskolin-stimulated CRE reporter signaling in CHO cells | CHO CRE-bla reporter (cAMP response element driving beta-lactamase), forskolin EC10, beta-lactamase ratio | Potency, µM (top dose mostly 38.2 µM), for inactives: at the highest dose activity change, negative = inhibition, actives largely listed as activators | 71,000 compounds, 2.5% hits; active means well fitted activation curve with a large enough effect in the signal ratio, with a control signal flat, not every such curve was filed as active; inconclusive means small, poorly fitted or top-dose-only effect, or effect the other way, or a change in a side signal; the % refers to the signal ratio; further: potency means the concentration at half of the fitted maximal effect; % of control where 0% means no effect
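Modulation of forskolin signalling: compounds in titration series added with EC10 NKH 477 to CHO cells carrying a CRE-driven beta-lactamase reporter, 3 h, 37C. CCF4 FRET ratio (460/530 nm, ex 405 nm) gives %activity and AC50.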
A350 fluor: A350 region autofluorescence; Compound autofluorescence, 340/450 nm, Alexa 350 dye-equivalents; stronger effect = higher value; max dye-equivalent concentration, M; 59,000 compounds, 11% hits; in the data active means max dye-equivalent concentration above about 10 nM; inconclusive means mostly about 1.1 nM to 9.6 nM
HADH2 inhib: HADH2 (human) dehydrogenase inhibition. Q99714. recombinant HADH2, NADH fluorescence, beta-hydroxybutyryl-CoA. Potency, µM (series often up to 57.1 µM), without a hit: top-dose activity change, negative = inhibition, most hits filed as inhibitors. 73,000 compounds, 3.4% hits. AID 886; further: potency means the concentration at half of the fitted maximal effect; on the % scale 0 is the no-effect control and ±100 the full control effect; nearly all actives have a fitted effect of over 60% in size
Target sequence (Q99714 whole entry, looked up, one chain of several): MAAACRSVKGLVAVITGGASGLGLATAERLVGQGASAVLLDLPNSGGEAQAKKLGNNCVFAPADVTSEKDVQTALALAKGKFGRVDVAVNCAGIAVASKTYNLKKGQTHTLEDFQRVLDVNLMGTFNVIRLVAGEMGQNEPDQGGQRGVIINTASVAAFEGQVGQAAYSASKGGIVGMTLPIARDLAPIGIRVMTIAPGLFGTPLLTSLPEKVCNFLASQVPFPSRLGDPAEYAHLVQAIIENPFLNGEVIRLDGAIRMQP
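His-tagged recombinant enzyme from E. coli, 20 nM, preincubated 15 min RT with compound; reaction started with 1 mM NAD+ and 90 uM beta-hydroxybutyryl-CoA in 100 mM Tris-HCl pH 9.0. NADH fluorescence (ex 360/em 450) read over 4 min; last-minus-first difference.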
Starred values were filed as active, the others as inactive; [ ] = another dose, or the depositor's remark. This is a sample that favours compounds with a hit; in the whole collection about 14% have one here. Unless noted, the call rests on the fitted dose curve; in most records, active means well fitted curve in the direction sought with a large enough effect; inconclusive means small, poorly fitted or top-dose-only effect, or another doubt; inactive means no such curve, though single readings can be large; an effect the other way counts as inactive or inconclusive.

What do the screens show for `O=C1[C@H]2[C@H]3[C@H](O)[C@H](O)C/C(=N/OC[C@@H](O)COCc4ccco4)[C@@H]3CC[C@@H]2C(=O)N1Cc1ccc2c(c1)OCO2`?
AID923: -1.9%[11.5 µM]; HSD17B inhib: -3.1%[11.4 µM]; HADH2 inhib: -1.2%[11.4 µM]

How did C[N@@+]1(CC[N@@+]2(C)CCC[C@H]2c2cccnc2)CCC[C@@H]1c1cccnc1 do in these assays?
AID923: 0.0%[11.5 µM]; HSD17B inhib: 2.7%[11.4 µM]; 4MU fluor: inactive; CRE Fsk mod: -1.7%[7.6 µM]; A350 fluor: inconclusive; HADH2 inhib: 2.5%[11.4 µM]

What do the screens show for `Cc1ccc(-n2c(C)cc(C)c(C#N)c2=O)cc1Cl`?
AID923: 0.7%; HSD17B inhib: -19.1%; 4MU fluor: 4.74e-08M*; CRE Fsk mod: 1.9%; A350 fluor: 2.82e-08M*; HADH2 inhib: inconclusive

How did COc1ccc2c(C(F)(F)F)cc(=O)oc2c1C do in these assays?
AID923: 1.4%; HSD17B inhib: 25.1µM*; 4MU fluor: 2.15e-07M*; CRE Fsk mod: inconclusive; A350 fluor: 2.66e-07M*; HADH2 inhib: inconclusive

What do the screens show for `O=C(CSc1nnc2scc(-c3ccccc3)n12)Nc1ccc2c(c1)OCCO2`?
AID923: 1.0%; HSD17B inhib: 3.0%; 4MU fluor: 1.02e-08M*; CRE Fsk mod: inconclusive; A350 fluor: 1.06e-08M*; HADH2 inhib: 8.2%

Results for N#Cc1nc(COc2ccc(F)cc2)oc1NCCN1CCOCC1 ?
AID923: 0.6%; HSD17B inhib: -4.2%; 4MU fluor: inactive; CRE Fsk mod: 4.5%; A350 fluor: inactive; HADH2 inhib: -4.8%

How did C=CC[C@@H]1C=C[C@H](O/N=C(\C)CCN2CCCc3nc(C)c(C)cc32)[C@H](CO)O1 do in these assays?
AID923: 3.0%[11.5 µM]; HSD17B inhib: inconclusive; HADH2 inhib: -11.0%[11.4 µM]

How did COC(=O)c1ccc(COc2ccc(C3C4=C(CCCC4=O)Nc4onc(C)c43)cc2)cc1 (centres undefined) do in these assays?
AID923: 1.6%; HSD17B inhib: 20µM*; 4MU fluor: 5.67e-08M*; CRE Fsk mod: inconclusive; A350 fluor: 5.21e-08M*; HADH2 inhib: -1.6%

How did CCOc1ccc(NC(=O)c2ccco2)cc1 do in these assays?
AID923: -1.5%; HSD17B inhib: 9.1%; 4MU fluor: inactive; CRE Fsk mod: inconclusive; A350 fluor: inactive; HADH2 inhib: 0.9%

What do the screens show for `CCOC(=O)c1oc2ccccc2c1NC(=O)c1cccc(OC)c1`?
AID923: 1.7%; HSD17B inhib: inconclusive; 4MU fluor: 1.53e-08M*; CRE Fsk mod: 3.16µM*; A350 fluor: 1.5e-08M*; HADH2 inhib: inconclusive

What do the screens show for `C=CCn1c(=O)/c(=C/c2ccc(Cl)cc2)s/c1=C(/C#N)c1nnc2n1CCCCC2`?
AID923: 4.4%; HSD17B inhib: 16.9%; 4MU fluor: inactive; CRE Fsk mod: inconclusive; A350 fluor: inactive; HADH2 inhib: -5.9%

How did COC(=O)c1ccc(C(=O)OC)c(NC(=O)c2cc3ccccc3o2)c1 do in these assays?
4MU fluor: 6.04e-08M*; A350 fluor: 6.11e-08M*

Results for Cc1noc(C)c1-c1ccc2ncnc(Nc3ccc(F)cc3)c2c1 ?
AID923: 2.8%; HSD17B inhib: 1.1%; 4MU fluor: inactive; CRE Fsk mod: 13.9%; A350 fluor: inactive; HADH2 inhib: 3.5%

Results for CCn1nc(NC(=O)c2ccncc2)c2cc3cc(C)ccc3nc21 ?
AID923: 9.0%; HSD17B inhib: 4.1%; 4MU fluor: inconclusive; CRE Fsk mod: 2µM*; A350 fluor: inconclusive; HADH2 inhib: -8.3%

How did Cc1cc(C)n(Cc2ccc(F)cc2)c(=O)c1C#N do in these assays?
AID923: -2.2%; HSD17B inhib: inconclusive; 4MU fluor: inactive; CRE Fsk mod: -14.2%; A350 fluor: inactive; HADH2 inhib: -2.1%

How did COC(=O)c1ccc(C(=O)OC)c(NC(=O)c2oc(C)nc2C)c1 do in these assays?
AID923: 1.3%; HSD17B inhib: -2.4%; 4MU fluor: 2.2e-08M*; CRE Fsk mod: inconclusive; A350 fluor: inconclusive; HADH2 inhib: -17.0%
